Laboratory results: the supplement of paper PMC8728848
Shown is part of a subset that was picked to be rich in the strongest signals.

Experiments:
Experiment in all cases: glycan array binding signal (z-score within array); higher = stronger binding
Conditions in all cases: glycan notation: IUPAC condensed, linker removed
Gal6S(b1-4)GlcNAc6S = molecular target: Gal6S(b1-4)GlcNAc6S
In short: (§1)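 The binding signal is a Z-score computed within each array and averaged over linkers. Arrays of the same protein sequence at different concentrations or buffers were also averaged together. Data originate from 3228 arrays in the Consortium for Functional Glycomics database, kept only where the protein sequence was available.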

[1] = molecular target: GalNAc(b1-3)Gal(a1-6)Gal(b1-4)Glc
In short: as §1

GalNAc3S(b1-4)GlcNAc3S = molecular target: GalNAc3S(b1-4)GlcNAc3S
In short: as §1

[2] = molecular target: Glc(a1-4)Glc(a1-4)Glc(a1-4)Glc
In short: as §1

[3] = molecular target: Glc(a1-6)Glc(a1-6)Glc(a1-6)Glc
In short: as §1

GlcA(b1-6)Gal = molecular target: GlcA(b1-6)Gal
In short: as §1

GlcNAc(b1-3)Gal = molecular target: GlcNAc(b1-3)Gal
In short: as §1

[4] = molecular target: GlcNAc(b1-3)Gal(b1-4)GlcNAc(b1-2)Man(a1-3)[GlcNAc(b1-3)Gal(b1-4)GlcNAc(b1-2)Man(a1-6)]Man(b1-4)GlcNAc(b1-4)GlcNAc
In short: as §1

[5] = molecular target: GlcNAc(b1-3)Gal(b1-4)GlcNAc(b1-3)Gal(b1-4)GlcNAc(b1-2)Man(a1-3)[GlcNAc(b1-3)Gal(b1-4)GlcNAc(b1-3)Gal(b1-4)GlcNAc(b1-2)Man(a1-6)]Man(b1-4)GlcNAc(b1-4)GlcNAc
In short: as §1

[6] = molecular target: GlcNAc(b1-3)Gal(b1-4)GlcNAc(b1-6)[GlcNAc(b1-3)]Gal(b1-4)GlcNAc
In short: as §1

[7] = molecular target: Man(a1-2)Man(a1-2)Man(a1-3)Man
In short: as §1

[8] = molecular target: Man(a1-3)[Man(a1-6)]Man(a1-6)[Man(a1-3)]Man
In short: as §1

[9] = molecular target: Man(a1-3)[Man(a1-6)]Man(a1-6)[Man(a1-3)]Man(b1-4)GlcNAc(b1-4)GlcNAc
In short: as §1

[10] = molecular target: Man(a1-3)[Man(a1-6)]Man(b1-4)GlcNAc(b1-4)[Fuc(a1-6)]GlcNAc
In short: as §1

Man(a1-6)Man = molecular target: Man(a1-6)Man
In short: as §1

[11] = molecular target: Neu5Ac(a2-3)Gal(b1-3)[Fuc(a1-4)]GlcNAc(b1-3)Gal(b1-3)[Fuc(a1-4)]GlcNAc
In short: as §1

[12] = molecular target: Neu5Ac(a2-3)Gal(b1-3)[Fuc(a1-4)]GlcNAc(b1-3)Gal(b1-4)[Fuc(a1-3)]GlcNAc
In short: as §1

[13] = molecular target: Neu5Ac(a2-3)Gal(b1-4)GlcNAc(b1-2)Man(a1-3)[Neu5Ac(a2-3)Gal(b1-4)GlcNAc(b1-2)Man(a1-6)]Man(b1-4)GlcNAc(b1-4)[Fuc(a1-6)]GlcNAc
In short: as §1

[14] = molecular target: Neu5Ac(a2-3)Gal(b1-4)GlcNAc(b1-3)Gal(b1-4)GlcNAc(b1-3)Gal(b1-4)GlcNAc(b1-2)Man(a1-3)[Neu5Ac(a2-3)Gal(b1-4)GlcNAc(b1-3)Gal(b1-4)GlcNAc(b1-3)Gal(b1-4)GlcNAc(b1-2)Man(a1-6)]GalNAc
In short: as §1

[15] = molecular target: Neu5Ac(a2-3)Gal(b1-4)GlcNAc(b1-3)Gal(b1-4)[Fuc(a1-3)]GlcNAc
In short: as §1

[16] = molecular target: Neu5Ac(a2-3)Gal6S(b1-4)GlcNAc
In short: as §1

[17] = molecular target: Neu5Ac(a2-6)Gal(b1-4)GlcNAc(b1-3)Gal(b1-4)GlcNAc(b1-3)Gal(b1-4)GlcNAc(b1-2)Man(a1-3)[Neu5Ac(a2-6)Gal(b1-4)GlcNAc(b1-3)Gal(b1-4)GlcNAc(b1-3)Gal(b1-4)GlcNAc(b1-2)Man(a1-6)]GalNAc
In short: as §1

[18] = molecular target: Neu5Ac(a2-6)Gal(b1-4)GlcNAc(b1-3)Gal(b1-4)[Fuc(a1-3)]GlcNAc(b1-3)Gal(b1-4)[Fuc(a1-3)]GlcNAc
In short: as §1

[19] = molecular target: Neu5Ac(a2-6)Gal(b1-4)GlcNAc6S
In short: as §1

[20] = molecular target: Neu5Gc(a2-3)Gal(b1-4)GlcNAc(b1-3)Gal(b1-4)GlcNAc(b1-2)Man(a1-3)[Neu5Gc(a2-3)Gal(b1-4)GlcNAc(b1-3)Gal(b1-4)GlcNAc(b1-2)Man(a1-6)]Man(b1-4)GlcNAc(b1-4)GlcNAc
In short: as §1

B1: EULS2 M2 (Oryza sativa) (protein)
chain: MVYCRANPNYAMTARNGAVVLAPANPKDEYQHWIKDMRWSTSIKDEEGYPAFALVNKATGQAIKHSLGQSHPVRLVPYNPEVMDESVLWTESRDVGNGFRCIRMVNNIYLNFDAFHGDKYHGGVRDGTDIVLWKLCEGDSQRWKIQPYYILEQKLISEEDLNSAVDHHHHHH
Gal6S(b1-4)GlcNAc6S
  glycan array binding signal (z-score): 2.72
[1]
  glycan array binding signal (z-score): 0.855
GalNAc3S(b1-4)GlcNAc3S
  glycan array binding signal (z-score): 0.228
[2]
  glycan array binding signal (z-score): -0.217
[3]
  glycan array binding signal (z-score): -0.066
GlcA(b1-6)Gal
  glycan array binding signal (z-score): 0.412
GlcNAc(b1-3)Gal
  glycan array binding signal (z-score): -0.404
[4]
  glycan array binding signal (z-score): -0.176
[5]
  glycan array binding signal (z-score): 0.163
[6]
  glycan array binding signal (z-score): -0.388
[7]
  glycan array binding signal (z-score): -0.332
[8]
  glycan array binding signal (z-score): 7.3
[9]
  glycan array binding signal (z-score): 3.29
[10]
  glycan array binding signal (z-score): 0.966
Man(a1-6)Man
  glycan array binding signal (z-score): 5.83
[11]
  glycan array binding signal (z-score): 0.084
[12]
  glycan array binding signal (z-score): -0.548
[13]
  glycan array binding signal (z-score): -0.323
[14]
  glycan array binding signal (z-score): -0.26
[15]
  glycan array binding signal (z-score): -0.328
[16]
  glycan array binding signal (z-score): -0.449
[17]
  glycan array binding signal (z-score): 0.058
[18]
  glycan array binding signal (z-score): -0.268
[19]
  glycan array binding signal (z-score): -0.389
[20]
  glycan array binding signal (z-score): 0.09
